Sampled rows, rich in hits. Any-hit rate of the full collection: about 19%.
Lassa entry inh: inhibitors of Lassa virus binding or cell entry; Lassa virus pseudotype entry inhibition, cell reporter; actives 1.2% (n = 300,000); AID 540256; Potency, µM (doses to about 37.9 µM), for inactives: at the highest dose activity change, negative = inhibition, actives largely listed as inhibitors; calls by dose curve; tested in HEK293 cells; further: potency means the concentration at half of the fitted maximal effect; on the % scale 0 is the no-effect control and ±100 the full control effect; nearly all actives have a fitted effect of over 50% in size
Pf growth 48h: P. falciparum growth inhibition at 48 hours (one generation); actives 5.9% (n = 310,000); Potency, µM (series often up to 28.7 µM), inactives show top-dose activity change, negative = inhibition, most hits filed as inhibitors; P. falciparum luciferase growth in erythrocytes, 48 h; further: potency means the concentration at half of the fitted maximal effect; on the % scale 0 is the no-effect control and ±100 the full control effect
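Luminescence readout; reporter = integrated firefly luciferase in P. falciparum. RBC culture at 2% hematocrit, 0.1% parasitemia final, 37 C/5% CO2; decreased signal taken as growth inhibition.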
Marburg entry inh: Marburg virus entry inhibition. actives 1.8% (n = 300,000). Potency, µM (highest dose often 37.8 µM), without a hit: at the top dose activity change, negative = inhibition, actives largely listed as inhibitors. Marburg virus pseudotyped entry inhibition, cell reporter; calls by dose curve; tested in HEK293 cells; further: potency means the concentration at half of the fitted maximal effect; on the % scale 0 is the no-effect control and ±100 the full control effect
Pf growth 96h: inhibits malaria parasite growth, 96 h; P. falciparum luciferase reporter growth, 96 h; Potency, µM (titrated, usually from 28.7 µM), for inactives: at the highest dose activity change, negative = inhibition, most hits filed as inhibitors; actives 6.9% (n = 320,000); AID 504834; further: potency means the concentration at half of the fitted maximal effect; on the % scale 0 is the no-effect control and ±100 the full control effect
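Luminescence readout: decreased luciferase signal marks inhibited growth of reporter-expressing P. falciparum in infected red cells (2% hematocrit, 0.05% parasitemia final), exposed to compound two generations (96 h, 37 C, 5% CO2).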
Cycloheximide cs: counter-screen for Shiga toxin inhibitors: cycloheximide protein synthesis inhibition; cell reporter, cycloheximide protein synthesis inhibition counterscreen; max response, %; actives 12% (n = 300,000); in the data active means max response mostly above about 13%, no sharp cut-off; inactive means mostly below about 14%; further: read at 38.3 µM for the half of the compounds with a filed dose; 0% is about no effect
Shiga inhibitor: inhibitors of Shiga toxin in Vero cells; AID 2315; inhibition, % at 38.7 µM; Vero cells, Shiga toxin protein synthesis inhibition reporter; actives 9.2% (n = 290,000); in the data active means inhibition mostly above about 28%, no sharp cut-off; inactive means mostly below about 43%; further: 0% is about no effect
* hit, by the source's call; i = inactive; u = inconclusive; x = no result shown; [ ] = another dose, or the depositor's remark. Unless noted, the call rests on the fitted dose curve; in most records, active means well fitted inhibition curve with a large enough effect; inconclusive means small, poorly fitted or top-dose-only effect, or another doubt; inactive means no such curve, though single readings can be large or run the other way.

SMILES | Lassa entry inh | Pf growth 48h | Marburg entry inh | Pf growth 96h | Cycloheximide cs | Shiga inhibitor
Cc1nc2c(nc1C)C(=O)c1ccccc1C2=O | u | x | 14.1µM* | x | x | x
CCC(C)OC(=O)c1[nH]c2c(c1C)C(=O)CC(c1ccc(N(C)C)cc1)C2 (stereo unspecified) | x | u | x | 4.1% | 41.2* | 56.8*
C=CCNC(=S)NC(=O)c1ccc(C)c(Br)c1 | x | -13.8%[5.75 µM] | x | 28.6% | 38.3* | 100.0*
COc1cc2[nH]c(C(=O)Nc3ccc4c(c3)OCCO4)cc2c(OC)c1OC | 8.1%[46.1 µM] | u | u | u | 39.6* | 91.1*
O=C(c1ccccc1)N1CCN(C(=O)c2nn3c(C(F)(F)F)cc(-c4ccco4)nc3c2Cl)CC1 | -6.5%[46.1 µM] | u | 2.4%[46.1 µM] | 0.0% | -4.4 | -11.1
C=CCN(CC=C)C(=S)NC(=O)c1ccc(OC)c(Br)c1 | -25.9% | 10.4µM* | u | 14.7µM* | -2.4 | -14.6
Cc1c(C(=O)NC2CCN(Cc3ccccc3)C2)oc2c(Cl)cccc12 (stereo unspecified) | 10µM* | 5.8% | u | -1.6% | 2.7 | -11.2
Cc1ccc(CNC(=O)c2ccc(CS(=O)(=O)c3ccccc3)o2)cc1 | x | 7.6% | x | 4.65µM* | -2.5 | -8.7
CC(C)C(NC(=O)c1ccccc1)C(=O)NCCc1ccccc1 (stereo unspecified) | x | 14.0%[5.75 µM] | x | u | -2.9 | -2.1
CCOc1ccc(C(C)NC(=S)NC2CCCCC2)cc1 (stereo unspecified) | x | u | x | u | -2.2 | 35.4
COc1ccc(C(=O)Nc2nnc(-c3cccs3)s2)cc1 | u | x | 3.16µM* | -29.2% | 43.1* | 60.3*
COc1ccc(NC(=O)CN(C)CC(=O)Nc2sc3c(c2C#N)CCC3)cc1 | x | u | x | 9.28µM* | x | x
CN(CCC1CCOCC1)C(=O)CC1C(=O)NCCN1C/C=C/c1ccccc1 (stereo unspecified) | -6.1%[46.1 µM] | -2.1% | 24.5%[46.1 µM] | 40.1% | -2.9 | 12.0
CC(NC(=O)Cn1nc(C(=O)O)c2ccccc2c1=O)c1ccccc1 (stereo unspecified) | 3.0% | 9.7% | u | 4.4% | -2.0 | -0.9
O=C(/C=C/c1ccc([N+](=O)[O-])s1)N1CCN(c2ccccc2)CC1 | x | u | x | u | -2.1 | -9.3
COc1cc(OC)c2ccc(=O)oc2c1C(CCN1CCCC(C)C1)c1ccc(N(C)C)cc1 (stereo unspecified) | x | u | x | u | -1.6 | -6.6
Cc1cccc(/C=N/NC(=O)NC23CC4CC(CC(C4)C2)C3)n1 | -24.8%[46.1 µM] | -28.8% | u | 21.4% | 19.8* | 32.3
CCOC(=O)CC(=O)Nc1cc(Cl)ccc1O | 3.5% | 15.0% | 2.3% | 11.7µM* | 4.7 | -7.1
CC(C)OC(=O)c1ccc(Cn2nnc3ccccc3c2=O)cc1 | 2.0% | x | u | x | 26.7* | 89.4*
CC(C)(C)NC(=S)N/N=C/c1c(Cl)cccc1Cl | x | 3.7µM* | x | 2.94µM* | 8.6 | -1.0
COC(=O)c1cccc(NC(=O)CSc2nnc(C)n2Cc2ccccc2)c1 | 27.0% | -0.4% | -7.5% | 0.1% | -1.6 | 3.8
C/C(=N\NC(=O)c1ccc2nc[nH]c2c1)c1ccc([N+](=O)[O-])cc1 | x | 16.3% | x | -18.1% | 5.8 | -4.9
CN=C(Nc1ccc(Cl)cc1)c1cccc(C(F)(F)F)c1 | 25.6% | 31.4% | 9.6% | 55.1% | -1.8 | 8.8
CC(=O)Cn1nnc2sc3c(c2c1=O)CCC(C(C)(C)C)C3 (stereo unspecified) | x | 239.6% | 2.7%[46.1 µM] | -12.4% | 66.4* | 88.0*
Cc1ccc(C(C)C)c(OCCNS(C)(=O)=O)c1 | -16.3% | 0.1% | 1.3% | -10.6% | -5.0 | 30.3
SMILES | Lassa entry inh | Pf growth 48h | Marburg entry inh | Pf growth 96h | Cycloheximide cs | Shiga inhibitor
Cc1sc(NC(=O)c2ccco2)c(CN2CCCCC2)c1C | u | u | u | u | 4.5 | 6.1
C/C(CCN1CCc2nc(-c3ccccc3)c(-c3ccccc3)cc2C1)=N\O[C@@H](C)c1cn([C@H](CO)Cc2ccccc2)nn1 | u | u | u | 13.1µM* | -1.7 | -9.9
COc1ccc(CC(=O)Nc2nc3ccc(F)cc3s2)cc1S(=O)(=O)N1CCOCC1 | -11.4% | u | -8.9% | 6.57µM* | 40.1* | 69.8*
COc1ccccc1NC(=O)c1cc(-c2ccc(OC)c(OC)c2)nc2ccccc12 | 2.3%[46.1 µM] | u | 4.4%[46.1 µM] | -21.2% | -0.5 | -2.5
Cc1cc([N+](=O)[O-])cc(/C=N\NC(=O)C2COc3ccccc3O2)c1O (stereo unspecified) | -10.5% | u | u | u | -1.0 | -15.6
CSC1=NC(C)(C)C=C(/C=C/c2ccc(Cl)cc2Cl)N1 | -26.9% | u | u | 11.7µM* | 14.9 | 32.9
CCOC(=O)c1ccccc1NC(=O)N[C@@H](C)C(=O)OC | 3.6% | x | 0.9% | -15.2% | 12.9 | -1.1
O=C(COC(=O)CCC(=O)c1cccs1)Nc1ncc(Cl)cc1Cl | -0.4% | -5.8% | u | -10.2% | -6.6 | -5.1
COc1ccc(CCNC2=NCCS2)cc1OC | 23.1% | -99.9% | u | 0.0% | 41.1* | 31.8*
COC(=O)c1ccccc1NC(=O)Cn1c(=O)n(CCC(=O)NC2CCN(Cc3ccccc3)CC2)c(=O)c2ccccc21 | x | 92.9% | x | 9.28µM* | 0.7 | 2.6
CCN(CC)CCNc1ncnc2c1[nH]c1ccc(OC)cc12 | x | 3.5% | -2.5% | 2.2% | -1.6 | -7.5
CCN1CCN(c2nc(-c3ccccn3)nc3ccccc23)CC1 | 0.0% | u | -11.1% | u | 6.5 | 26.0
COC(=O)c1cc(C(=O)OC)cc(-n2c(C)cc(C(=O)CC#N)c2C)c1 | 0.9% | 10.4µM* | u | x | -2.5 | -1.1
CCOC(=O)C(=O)Nc1ccc2c(c1)OCO2 | 8.0% | 30.7% | -4.8%[46.1 µM] | 34.7% | 13.0 | 34.8
Cc1ccc(-c2nnc(-c3cccc(NC(=O)c4cccs4)c3)o2)cc1 | -27.9% | u | -12.3% | 142.2% | 10.8 | 38.6*
CCC(C(=O)OCC(=O)Nc1cccc(OC)c1)c1ccccc1 (stereo unspecified) | x | 3.6% | x | 23.3% | 2.4 | -4.9
Cc1ccc(Nc2nc(N)c([N+](=O)[O-])c(N3CCOCC3)n2)cc1C | 8.6% | u | u | u | 9.6 | 17.8
COC(=O)c1ccc(S(=O)(=O)NNC(=O)COc2ccc(C)cc2)cc1 | 9.1% | 22.5% | -20.8% | 5.22µM* | 4.9 | -7.7
COc1ccc(-n2c(SCC(=O)Nc3ccc4c(c3)OCO4)nc3c([nH]c4ccccc43)c2=O)cc1 | 1.0%[46.1 µM] | x | x | x | x | x
CC(C)Oc1ccc(/C(O)=C2/C(=O)C(=O)N(CCN(C)C)C2c2ccco2)cc1 (stereo unspecified) | 15.2% | 79.8% | 21.7%[46.1 µM] | x | 39.0* | 134.1*

High-throughput results from PubChem BioAssay.
